Compound activity deposited in PubChem BioAssay by National Center for Advancing Translational Sciences (NCATS).
Menin MLL FP TR: qHTS Assay for Inhibitors Targeting the Menin-MLL Interaction in MLL Related Leukemias: Competition With Texas Red Labeled MLL-derived Mutant Peptide. Potency, µM (series often up to 61.6 µM), for inactives: top-dose FP activity change, negative = inhibition, actives largely listed as inhibitors. O00255. Menin + Texas Red MLL mutant peptide, fluorescence polarization. actives 0.23% (n = 270,000); active = well fitted inhibition curve with a large enough effect in the polarisation, with a control signal flat, not every such curve was filed as active; inconclusive = small, poorly fitted or top-dose-only effect, or effect the other way, or a change in a side signal; inactive = no such curve, though single readings can be large or run the other way; the % refers to the polarisation; note: potency is the fitted concentration of half-maximal effect; % of control where 0% means no effect
MLL CXXC-DNA inh: qHTS Fluorescence Polarization Assay for Inhibitors of MLL CXXC domain - DNA interaction; Histone-lysine N-methyltransferase 2A (Homo sapiens), Q03164; MLL-CXXC / FITC-HOXA9 DNA fluorescence polarization; Potency, µM (top dose mostly 115 µM), without a hit: top-dose activity change, negative = inhibition, hits mostly inhibitors; actives 0.037% (n = 290,000); AID 2662, 2010; active = well fitted inhibition curve with a large enough effect in the polarisation, with a control signal flat, not every such curve was filed as active; inconclusive = small, poorly fitted or top-dose-only effect, or effect the other way, or a change in a side signal; inactive = no such curve, though single readings can be large or run the other way; the % refers to the polarisation; note: potency is the fitted concentration of half-maximal effect
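Steps: dispense CXXC domain solution (7 uM) → pin compounds or unlabeled HOX-A9 DNA control → 5 min ambient → add FLSN-HOX-A9 solution (50 nM) → spin → 30 min ambient → fluorescence polarization. Tris pH 7.5/NaCl/DTT/BSA buffer.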
PKM2 activator: qHTS Assay for Activators of Human Muscle isoform 2 Pyruvate Kinase | Pyruvate kinase PKM (Homo sapiens), P14618 | Potency, µM (highest dose often 57.5 µM), inactives show at the highest dose activation, actives largely listed as activators | actives 0.34% (n = 260,000) | purified PKM2, Kinase-Glo ATP luminescence, activation; response scale: 0% is enzyme alone, no compound | AID 1631, 2009; note: potency is the fitted concentration of half-maximal effect; % is set by controls: 0 for no effect and ±100 for the full control effect; nearly all actives have a fitted effect of over 55% in size
Target sequence (P14618 whole entry, looked up, canonical isoform): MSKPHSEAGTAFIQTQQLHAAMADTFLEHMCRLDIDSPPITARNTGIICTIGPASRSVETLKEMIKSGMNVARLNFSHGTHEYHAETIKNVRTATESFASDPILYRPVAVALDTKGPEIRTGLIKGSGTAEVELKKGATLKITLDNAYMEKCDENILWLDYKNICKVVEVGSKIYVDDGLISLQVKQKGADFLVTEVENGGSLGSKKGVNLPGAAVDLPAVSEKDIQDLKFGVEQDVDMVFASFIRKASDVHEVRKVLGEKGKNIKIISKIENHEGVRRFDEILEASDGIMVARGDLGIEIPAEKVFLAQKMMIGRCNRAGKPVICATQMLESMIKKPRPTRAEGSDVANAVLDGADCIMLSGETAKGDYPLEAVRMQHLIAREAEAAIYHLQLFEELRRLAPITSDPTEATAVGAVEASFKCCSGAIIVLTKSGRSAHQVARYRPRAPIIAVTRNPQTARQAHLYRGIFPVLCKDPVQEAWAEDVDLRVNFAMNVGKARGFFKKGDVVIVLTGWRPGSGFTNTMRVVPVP
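ATP formation by purified human PK-M2, quantified via coupled luciferase luminescence after 1 h at room temperature with 0.1 mM ADP and 0.5 mM PEP final.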
Menin MLL FP FL: qHTS Assay for Inhibitors Targeting the Menin-MLL Interaction in MLL Related Leukemias: Competition With Fluorescein Labeled MLL-derived Peptide; Fluorescence polarization, fluorescein-MLL peptide displacement from menin; FP activity change, % at 61.4 µM; 290,000 tested, under 10 active; AID 1766, 2009; active = well fitted curve in the direction sought with a large enough effect in the polarisation, not every such curve was filed as active; inconclusive = small, poorly fitted or top-dose-only effect, or effect the other way, or a change in a side signal; inactive = no such curve, though single readings can be large or run the other way; the % refers to the polarisation; note: % of control where 0% means no effect
MLL CXXC FP-Fl: qHTS Fluorescence Polarization (FP) Assay for Inhibitors of MLL CXXC domain - DNA interaction: Fluorescein FP; actives 70% (n = 200); MLL CXXC-DNA binding, fluorescein FP; Potency, µM (doses to about 345 µM), inactives show at the highest dose activity change, negative = inhibition, hits mostly inhibitors; shares compounds with MLL CXXC-DNA inh; note: potency is the fitted concentration of half-maximal effect; nearly all actives have a fitted effect of over 80% in size
MLL CXXC TxRed: qHTS Fluorescence Polarization (FP) Assay for Inhibitors of MLL CXXC domain - DNA interaction: Texas Red FP. AID 624161, 2012. shares compounds with MLL CXXC-DNA inh. Potency, µM (titrated, usually from 345 µM), for inactives: top-dose activity change, negative = inhibition, actives largely listed as inhibitors. MLL CXXC-DNA binding, Texas Red fluorescence polarization. actives 40% (n = 200); note: potency is the fitted concentration of half-maximal effect; % is set by controls: 0 for no effect and ±100 for the full control effect; nearly all actives have a fitted effect of over 75% in size
MLL CXXC HTRF: qHTS Fluorescence Polarization (FP) Assay for Inhibitors of MLL CXXC domain - DNA interaction: HTRF Assay. shares compounds with MLL CXXC-DNA inh. MLL CXXC-DNA binding, HTRF, biochemical. Potency, µM (highest dose often 172 µM), without a hit: at the top dose activity change, negative = inhibition, hits mostly inhibitors. actives 30% (n = 210). AID 624162, 2012; note: % is set by controls: 0 for no effect and ±100 for the full control effect; nearly all actives have a fitted effect of over 80% in size
Active calls of the source: *; ? = inconclusive; . = no result shown; [ ] = dose if it differs, or a comment. This is a sample that favours compounds with a hit; in the whole collection about 0.41% have one here. Unless noted, calls come from the whole dose curve; as a rule, active = well fitted curve in the direction sought with a large enough effect; inconclusive = small, poorly fitted or top-dose-only effect, or another doubt; inactive = no such curve, though single readings can be large; an effect the other way counts as inactive or inconclusive.

SMILES	Menin MLL FP TR	MLL CXXC-DNA inh	PKM2 activator	Menin MLL FP FL	MLL CXXC FP-Fl	MLL CXXC TxRed	MLL CXXC HTRF
CC(=O)c1c(O)cc(O)cc1CC(=O)O	.	?	-1%	.	142µM*	0%	2%
N#C/C(=C\c1cccs1)C(=O)c1ccccc1Cl	.	22µM*	?	6	18µM*	71µM*	?
CC(C)n1c(SCC(N)=O)nc2c1c(=O)[nH]c(=O)n2C	6%	-2%	15%	1	.	.	.
CC(=O)Nc1ccc2ccccc2c1	1%	-18%	-5%	2	.	.	.
O=C1C2C3c4ccccc4C(c4ccccc43)[C@@H]2C(=O)N1c1nc(-c2ccccc2)cs1 (stereo partly specified)	?	-5%	2%	0	.	.	.
Cc1nc2ccccc2c(=O)n1Cc1ccco1	.	22%	16%	0	.	.	.
CSc1nc2ccc(NS(=O)(=O)c3c(Cl)cccc3Cl)cc2s1	?	?	?	3	.	.	.
C=CCC1(O)CCOc2ccccc21 (stereo unspecified)	1%	.	.	-5	.	.	.
C[C@@H]1C(=O)N(S(=O)(=O)c2ccc([N+](=O)[O-])cc2)[C@H]1c1ccccc1	18%	.	.	2	.	.	.
c1ccc2c(c1)SCc1c-2[nH]c2ccccc12	?	.	.	-11	.	.	.
COc1cc(/C=C/C(=O)OCC(=O)Nc2cc(C)c(C)cc2[N+](=O)[O-])ccc1O	.	-5%	0%	14	.	.	.
Cc1nn(C)c(C)c1CN(C)C(=O)C1c2ccccc2Oc2ccccc21	-1%	32µM*	-6%	-1	126µM*	?	-1%
COC(=O)C1(C(=O)OC)CC2=CC(CC2=O)Cc2ccccc2[C@@H]1C[N+](=O)[O-] (stereo partly specified)	1%	.	.	-2	.	.	.
COc1cccc(-c2ccc3ncnc(NCc4ccc(OC)cc4OC)c3c2)c1	-5%	.	.	-8	.	.	.
O=C(O)C1=CC(=C(c2ccc(O)c(C(=O)O)c2)c2ccc(O)c(C(=O)O)c2)C=CC1=O	96%	10µM*	.	7	13µM*	18µM*	2.4µM*
O=C(O)CCN1C(=O)/C(=C\c2ccncc2)SC1=S	28%	35µM*	17%	2	.	.	12%
O=C1C=C(O)c2cccc3cccc1c23	?	?	12%	?	113µM*	5%	33%
COC(=O)c1ccc2c(c1)SC1=C(CCCC1=O)N2	?	28µM*	-2%	?	100µM*	142µM*	171%
CC(=O)Oc1ccc(N2C(=O)C3C4C=CC(CO)(O4)C3C2=O)cc1 (stereo unspecified)	-2%	-8%	?	1	.	.	.
O=C(O)CCN1C(=O)/C(=C\c2ccc(-c3nc4ccccc4s3)o2)SC1=S	28%	?	8%	?	71µM*	50µM*	24µM*
CC(=O)Nc1ccc(/C=N/NC(=O)c2cc(-c3ccco3)nc3ccccc23)cc1	.	1%	7%	3	.	.	.
Nc1nc2c(s1)CCc1c-2cnn1-c1ccccc1	-18%	32µM*	3%	-1	?	?	31µM*
O=S(=O)(Nc1ccc(S(=O)(=O)Nc2nccs2)cc1)c1ccc(Br)cc1	.	14%	18%	.	.	.	.
COc1cc(/C=C2/C(=O)c3cccc([N+](=O)[O-])c3C2=O)c(Br)cc1O	?	28µM*	-50%	4	40µM*	80µM*	?
CCc1cccc(NC(=O)CSC2=NS(=O)(=O)c3ccccc32)c1	-11%	32µM*	13%	3	89µM*	113µM*	15µM*
SMILES	Menin MLL FP TR	MLL CXXC-DNA inh	PKM2 activator	Menin MLL FP FL	MLL CXXC FP-Fl	MLL CXXC TxRed	MLL CXXC HTRF
C/C=C(\C)[C@H](O)C[Si](C)(C)c1ccccc1	-1%	.	.	6	.	.	.
Cc1ccc2cc(C#N)c(SCC(=O)NNC(=O)Cc3ccccc3)nc2c1	?	6%	1%	9	.	.	.
NS(=O)(=O)c1ccc(NC(=O)c2c(Cl)cccc2Cl)cc1	3%	?	0%	4	?	?	-7%
COCCn1c(=O)c(-c2ccccc2)nc2cnc(N(C)C)nc21	10%	.	.	-11	.	.	.
Cc1[nH][nH]c(=O)c1C(c1ccc(-c2ccc(C(=O)O)cc2)o1)c1c(C)[nH][nH]c1=O	-24%	?	-40%	2	-6%	9%	?
O=C(Nc1cccc(C(=O)Nc2ccc(S(=O)(=O)O)c3cc(S(=O)(=O)O)cc(S(=O)(=O)O)c23)c1)Nc1cccc(C(=O)Nc2ccc(S(=O)(=O)O)c3cc(S(=O)(=O)O)cc(S(=O)(=O)O)c23)c1	21%	16µM*	.	?	28µM*	100µM*	39µM*
Nc1nc2c(s1)COc1ccccc1-2	7%	0%	-5%	0	.	.	.
Nc1c(S(=O)(=O)O)cc(Nc2ccc(Nc3nc(Cl)nc(Nc4ccc(S(=O)(=O)O)cc4)n3)c(S(=O)(=O)O)c2)c2c1C(=O)c1ccccc1C2=O	?	10µM*	.	3	18µM*	18µM*	6.1µM*
CN(C)CCOc1nc(-c2ccccc2)nc2c1oc1ccccc12	-11%	35µM*	-4%	3	126µM*	?	-9%
Cc1ccc(-n2c(N)c(C(=O)NCc3ccco3)sc2=S)cc1	-19%	2%	4%	0	.	.	.
Cc1cccc(C2=N[C@@H](Cc3ccccc3)CO2)c1	4%[94.6 µM]	.	.	-3[94.6 µM]	.	.	.
CC(/C=C1\NC(=S)NC1=O)=C\c1ccccc1	-29%	45µM*	-8%	4	0.13µM*	?	53%
CC(=O)Nc1ccc2cc3ccc(NC(C)=O)cc3nc2c1	.	40µM*	8%	?	113µM*	?	-12%
COc1ccccc1NC(C)=O	6%	-1%	14%	-3	.	.	.
COc1ccccc1NC(=S)NC(C)=O	-1%	?	2%	-4	.	.	36%
